This passage reports activity results from PubChem BioAssay.

In assay [1] the target is Tumor necrosis factor receptor superfamily member 10B (Homo sapiens) (UniProt O14763). The assay is described as follows: viability loss of caspase-8 NB7 cells with TRAIL – with/without TRAIL, luminescence panel, confirmation (AID 651596). The note with it: NB7 neuroblastoma + caspase-8, TRAIL sensitization, NB7 Caspase-8, with TRAIL, mean of runs, at 10 µM, stronger effect = higher value.

Assay in assay [2]: as above
The note with it: NB7 neuroblastoma + caspase-8, without TRAIL, NB7 Caspase-8, without TRAIL, mean of runs, at 10 µM.

Chain of Tumor necrosis factor receptor superfamily member 10B (Homo sapiens) (O14763 whole entry, looked up): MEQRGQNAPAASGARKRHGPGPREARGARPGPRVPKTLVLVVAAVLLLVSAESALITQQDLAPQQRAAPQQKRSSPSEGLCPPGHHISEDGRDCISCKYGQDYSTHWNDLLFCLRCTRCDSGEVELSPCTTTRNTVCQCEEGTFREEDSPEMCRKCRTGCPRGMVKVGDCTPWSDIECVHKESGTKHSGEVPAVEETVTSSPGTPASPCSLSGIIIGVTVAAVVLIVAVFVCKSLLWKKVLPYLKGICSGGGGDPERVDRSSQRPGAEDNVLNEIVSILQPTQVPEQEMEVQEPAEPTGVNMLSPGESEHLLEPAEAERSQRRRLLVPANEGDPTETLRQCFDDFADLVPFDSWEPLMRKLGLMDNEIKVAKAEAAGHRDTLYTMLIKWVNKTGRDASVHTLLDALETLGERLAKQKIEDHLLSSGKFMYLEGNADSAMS

As for `COc1ccc(-c2cc(C(=O)OCC(=O)N3CCOCC3)c3ccccc3n2)cc1`, the values for the activity in assay [1] and in assay [2] were 36.6% and 49.6%, respectively.

`COc1ccc(-c2nnc(NC(=O)c3ccco3)s2)cc1`: the activity turned out to be 55.4% in assay [1] and 60.6% in assay [2].

`O=C(Nc1nc2c(s1)CCCC2)c1cccs1`: the activity in assay [1] amounted to 71.3%; in assay [2], 82.1%.

As for `COc1ccc(C(=O)/C=C/Nc2cc(C)ccn2)cc1`, the activity in assay [1] came out at 66.9%; in assay [2], 52.5%.

On to `Clc1ccccc1CSc1nc2ccncc2[nH]1`, for which the values for the activity in assay [1] and in assay [2] were 79% and 79.3%, respectively.

Take `COc1ccc(/C=C/C(=O)NC(=S)Nc2ccccn2)cc1`: the figures for the activity in assay [1] and in assay [2] were 29% and 37.3%, respectively.

For `N/C(Cc1ccc(Cl)cc1)=N\OC(=O)c1cccc2ccccc12`, the values for the activity in assay [1] and in assay [2] were 99% and 97.5%, respectively.

Turning to `NC(=O)c1ccccc1NC(=O)/C=C/c1ccccc1`, the activity in assay [1] came out at 67.8%; in assay [2], 70.7%.

For the molecule `Cc1ccc(Cl)cc1N1CCN(C(=O)c2noc(C)c2[N+](=O)[O-])CC1`, the values for the activity in assay [1] and in assay [2] were 99.3% and 97.1%, respectively.

Take `COc1ccc(C=NNC(=O)NN=Cc2ccc(OC)c(OC)c2)cc1OC`: the activity stood at 69% in assay [1] and 65% in assay [2].

Consider `Cc1ccc2nc(-c3ccc(NC(=O)C4CCCO4)cc3)[nH]c2c1` (stereo not drawn), for which the values for the activity in assay [1] and in assay [2] were 72.2% and 71.9%, respectively.

With `Cc1ccccc1-c1nc2sc3c(c2c(=O)n1N)CCCC3`, the activity in assay [1] came out at 44%; in assay [2], 46%.

As to `O=C(Nc1ccccc1)Nc1ccc(C(=O)N2CCCC2)cc1`, the activity in assay [1] was 65.6%; in assay [2] it was 71.5%.

As to `CC1(C(=O)N/N=C/c2c(F)c(F)c(F)c(F)c2F)CC1(Cl)Cl` (stereo not drawn), the figures for the activity in assay [1] and in assay [2] were 91.5% and 98.4%, respectively.

On to `CN=c1scc(-c2ccccc2F)n1/N=C(\C)c1cccnc1`, for which the activity in assay [1] was 54.9%; in assay [2], 51.2%.

For the molecule `O=C(c1ccc(CSc2nc3ccncc3[nH]2)cc1)N1CCCCCC1`, the values for the activity in assay [1] and in assay [2] were 85.7% and 82.1%, respectively.

As for `COc1ccc(C=Cc2ccc3ccccc3n2)c(OC)c1`, the figures for the activity in assay [1] and in assay [2] were 79.1% and 68.5%, respectively.

As for `Cc1ccc(C2=NN(C(=O)CCl)C(c3ccco3)C2)o1` (stereo not drawn), the activity worked out at 98.5% in assay [1] and 98.2% in assay [2].

For `Cc1cccc(NS(=O)(=O)c2ccc3c(c2)Cc2cc(S(=O)(=O)Nc4cccc(C)c4C)ccc2-3)c1C`, the results for the activity in assay [1] and in assay [2] were 72.1% and 77.5%, respectively.

On to `Cc1nc2c(-c3ccccc3)cnn2c(N)c1-c1ccccc1`, for which the activity in assay [1] is 92.6%; in assay [2] it was 90.9%.

Turning to `O=C(NCCN1C(=O)S/C(=C\c2ccc(Cl)c([N+](=O)[O-])c2)C1=O)C1=COCCO1`, the values for the activity in assay [1] and in assay [2] were 63.1% and 72.9%, respectively.

With `C=CCN1C=CC(=C/C=C(/C#N)C(=O)OCC)C=C1`, the activity in assay [1] worked out at 50.2%; in assay [2], 41.9%.

`O=C(NC(=S)Nc1ccc(Br)cn1)c1cccs1`: the activity is 71.7% in assay [1] and 73.2% in assay [2].

On to `Clc1ccc(-c2nc(-c3cnccn3)no2)cc1`, for which the activity in assay [1] came to 45.6%; in assay [2], 39.1%.

With `Cc1ccc(C(=O)N/C(=C\c2ccc(-c3ccccc3[N+](=O)[O-])o2)C(=O)NCCCN2CCOCC2)cc1`, the activity in assay [1] turned out to be 24.6%; in assay [2] it was 48.9%.

Turning to `Cn1c(=S)[nH]c2sc3c(c2c1=O)CCC(C(C)(C)C)C3` (stereo not drawn), the activity in assay [1] stood at 86.4%; in assay [2], 78%.

Regarding `CSc1nnc(NC(=O)c2ccc3c(c2)OCO3)s1`, the activity in assay [1] amounted to 76.5%; in assay [2] it was 78.7%.

As to `Cc1cc2[nH]c3c4ccccc4nc(C)c3c2cc1C`, the activity in assay [1] turned out to be 99.5%; in assay [2] it was 99.8%.

With `COn1c(SCc2cccc(Cl)c2)nc2ccccc2c1=O`, the figures for the activity in assay [1] and in assay [2] were 52.4% and 26.3%, respectively.

As to `CC(C)Nc1ncnc2c1cnn2-c1ccc(Cl)cc1`, the activity turned out to be 60.6% in assay [1] and 67.4% in assay [2].

As to `CSc1ncccc1C(=O)OCC(=O)c1cc(C)n(CC2CCCO2)c1C` (stereo not drawn), the activity came out at 44% in assay [1] and 23.6% in assay [2].

Regarding `O=Nc1c2cc(-c3ccccc3)[nH]nc-2c2ccccc12`, the activity in assay [1] turned out to be 78.8%; in assay [2], 78.7%.

On to `Fc1ccc(-n2nnc(-c3cnc4ccccc4c3)n2)cc1`, for which the values for the activity in assay [1] and in assay [2] were 70.8% and 63.9%, respectively.

Consider `CCOC(=O)c1cnc2c(-c3ccccc3)cnn2c1C`, for which the activity in assay [1] was found to be 50%; in assay [2], 35.7%.

As for `N#Cc1ccc(C(=O)Nc2nc(-c3cccs3)c(C(=O)C(F)(F)F)s2)cc1`, the activity in assay [1] worked out at 36.9%; in assay [2], 37%.

As for `CCC(=O)Nc1ccc(C(=O)Cn2ncc(Cl)c(Cl)c2=O)cc1`, the activity in assay [1] worked out at 99.4%; in assay [2] it was 99.3%.

With `CCCCCCCCCCCC1N=C(N)NC(CCCO)=C1C(=O)OC` (stereo not drawn), the activity was found to be 16.3% in assay [1] and 18.3% in assay [2].

In the case of `Cc1ccc(/C(N)=N/OC(=O)c2ccc(F)cc2)cc1`, the results for the activity in assay [1] and in assay [2] were 96.3% and 92.5%, respectively.

`COc1ccccc1NC(=O)Nc1ccc2c(c1)nnn2C`: the activity in assay [1] turned out to be 20.6%; in assay [2], 7.6%.

For the molecule `CC(C)c1ccc(OCc2cccc(C(=O)N/N=C/c3cccnc3)c2)cc1`, the activity in assay [1] amounted to 47.6%; in assay [2], 45.3%.

On to `O=C(Nc1nsc(-c2ccccc2)n1)c1cccs1`, for which the figures for the activity in assay [1] and in assay [2] were 56.6% and 56%, respectively.

For the molecule `O=C(NC(=S)N1CCc2ccccc21)c1ccccc1`, the activity in assay [1] worked out at 65.3%; in assay [2] it was 72.6%.

On to `Cc1ccc(NC(=O)Cn2ncc(Cl)c(Cl)c2=O)cc1S(=O)(=O)N1CCCCC1`, for which the values for the activity in assay [1] and in assay [2] were 86.5% and 99.5%, respectively.

For `O=C(NCCc1cccc(Cl)c1)c1ccc2c(c1)OCO2`, the activity in assay [1] was found to be 47.7%; in assay [2], 39.4%.

In the case of `COc1ccc(C(=O)NC(=O)Nc2cc(C)ccn2)cc1`, the values for the activity in assay [1] and in assay [2] were 95.3% and 95.4%, respectively.

As for `COc1ccccc1-c1nnc(-c2ccc(C)cc2)o1`, the activity is 46.6% in assay [1] and 43.5% in assay [2].

For the molecule `Cn1c(=N)n(CC(=O)c2ccccc2)c2ccccc21`, the activity worked out at 70.7% in assay [1] and 74.4% in assay [2].

Turning to `O=C(/C=C/NNC(=O)c1ccccc1)c1ccc([N+](=O)[O-])cc1`, the activity is 21.4% in assay [1] and 20% in assay [2].

For the molecule `Cc1ccc(-n2c(-c3ccc(Br)cc3)c[n+]3c2CCc2ccc4cccnc4c2-3)cc1`, the activity in assay [1] turned out to be 70.2%; in assay [2] it was 63%.
